# Measurements: PubChem BioAssay (NCATS)
# “And” between values parts separate entries of the source, which are not always exact repeats. Equal entries are not always repeated. Records with an inconclusive call do not appear. The source made the active and inactive calls. Calls follow the shape of the dose curve; as a rule, active = well fitted activation curve with a large enough effect; inconclusive = small, poorly fitted or top-dose-only effect; inactive = no such curve, though single readings can be large or run the other way.
# Molecular target: Cellular tumor antigen p53 (Homo sapiens) (UniProt P04637)
# Test: Primary qHTS for small molecule compounds that upregulate eGFP-tagged delta133p53alpha (in N-terminal) cells. (AID 2060322); also: nearly all actives have a fitted effect of over 75% in size;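 as to activation: cells pre-induced with doxycycline then dosed without doxycycline; series mostly up to about 56 µM; 0% = DMSO vehicle and 100% = reference activator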
# Details: NCI-H358 eGFP-delta133p53alpha fluorescence, 24 h; activation: stronger effect = higher value
# Description: Assay Development and Screening Technology
# National Center for Advancing Translational Sciences (NCATS),
# National Institute of Health (NIH), Rockville, Maryland
# Cellular senescence (CS) is one of the hallmarks of aging and age-related diseases. Senescent cells are characterized by an irreversible growth arrest, an increase in senescence-associated beta-galactosidase (SA-beta-gal) activity and p16INK4a expression, an activation of the DNA damage response pathways, and the emergence of a senescence-associated secretory phenotype (SASP).
# Delta133p53alpha, a human/primate-specific p53 protein isoform, delays or inhibits the induction of CS and SASP in various types of human cells, including progeria-derived fibroblasts, primary normal astrocytes, and CD8+ T lymphocytes. Induction of delta133p53alpha with small molecule compounds may provide therapeutic opportunities for inhibition of senescence/SASP-associated pathologies in progeria syndromes, astrocyte-mediated neuroprotection in neurodegenerative diseases, and possibly prevention and treatment of a wider range of senescence- and aging-associated diseases.
# Here we report the development and validation of a cell-based quantitative high throughput screening (qHTS) assay in 1,536-well format. This qHTS assay uses the NCI-H358 cell line with doxycycline-inducible expression of enhanced green fluorescent protein (eGFP)-tagged delta133p53alpha, which allows efficient and highly quantitative measurement of the protein levels.
# PROTOCOL TABLE (as described by Inglese J, Shamu CE and Guy RK. 2007)
# SEQUENCE No. (e.g., 1, 2, 3, etc.); […] (e.g., Cells, Incubation, Reagent, etc.); VALUE; DESCRIPTION.
# 1; Cells; 4uL; 800 doxycycline treated cells / well in doxycycline-free media, 1536-well black, clear-bottom low base Aurora microplates.
# 2; Compounds; 23 nL; Kalypsis pin tool (Wako) equipped with 1536-well pin heads, 5-azacytidine positive control.
# 3; Incubation; 24 hr; 37C, 5% CO2; 95% relative humidity.
# 4; Aspiration; 1x; BioTek EL406 washer dispenser (Agilent).
# 5; Fixing; 3.5% paraformaldehyde, BioTek EL406 washer dispenser (Agilent).
# 6; Washing; 1x PBS; BioTek EL406 washer dispenser (Agilent).
# 7; Nuclei staining; 1:1000 dilution of Hoechst 33342 (Thermofisher), BioTek EL406 washer dispenser (Agilent).
# 8; Incubation; 20 min; in the dark at room temperature.
# 9; Washing; 2x, 1x PBS (ThermoFisher), BioTek EL406 washer dispenser (Agilent).
# 10; Reagent; 10 uL; 1x PBS per well, sealed with clear adhesive tape.
# NOTES (numbers refer to sequence numbers above).
# 1. NCI-H358 cells expressing eGFP-tagged delta133p53alpha were grown in T75 culture flasks and treated with doxycycline for 24h, at 10 ng/ml for eGFP-D133p53a cells (N-terminal cell) and 100 ng/ml for D133p53a-eGFP cells (C-terminal cells). Cells were trypsinized, counted using a Counted 3 Automated Cell Counter (Thermo Fisher), and diluted to a concentration of 200,000 cells/ml. A Multidrop Combi Reagent Dispenser (ThermoFisher) was used to dispense 800 cells/well in […] of doxycycline-free media, into 1536-well black/clear bottom low base plates (AuroraMicroplates).
# 2. After plating cells, 23 nl of compound library, DMSO vehicle control or positive control (5-azacytidine) were transferred by Pin Tool (Wako). The plate map layout was the same for each plate: (column 1) non-doxycycline treated cells + DMSO vehicle control; (column 2) doxycycline treated cells + DMSO vehicle control baseline; (column 3) doxycycline treated cells + positive control 57.5 uM final concentration 5-azacytidine; (column 4) doxycycline treated cells + serial dilution of 5-azacytidine, 16-point 1:2 titration spanning 1.8 nM to […] final concentration; (columns 5-48) doxycycline treated cells + titration of library compounds.
# 3. Cells were incubated at 37 °C, 5 % CO2, 95% RH with breathable metal lid for 24h.
# 4-10. […] After two washes, 10 ul of 1X PBS (Thermo Fisher) was dispensed to each well. Clear adhesive plate seals (VWR) were applied and plates stored at 4 °C.
# 11. […]
# Potency is read from the fitted curve at half-maximal effect.
# Chain of Cellular tumor antigen p53 (Homo sapiens) (P04637 whole entry, looked up): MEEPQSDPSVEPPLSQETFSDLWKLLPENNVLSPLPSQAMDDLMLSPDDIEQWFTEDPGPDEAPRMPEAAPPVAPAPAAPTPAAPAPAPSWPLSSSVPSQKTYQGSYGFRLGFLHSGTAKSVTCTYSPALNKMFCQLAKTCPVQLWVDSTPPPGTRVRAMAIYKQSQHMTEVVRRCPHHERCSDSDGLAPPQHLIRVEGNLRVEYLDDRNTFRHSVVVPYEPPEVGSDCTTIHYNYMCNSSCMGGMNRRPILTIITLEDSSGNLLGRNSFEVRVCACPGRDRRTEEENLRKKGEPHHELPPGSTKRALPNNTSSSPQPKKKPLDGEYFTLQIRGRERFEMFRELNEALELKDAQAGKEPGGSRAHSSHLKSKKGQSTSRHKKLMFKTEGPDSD
Structure (SMILES),activation,Potency
O=C(CCN1CCN(CCO)CC1)N1c2ccccc2Sc2ccc(C(F)(F)F)cc21,-5.08% (inactive),
Cn1c(=O)c2nc(/C=C/c3cccc(Cl)c3)n(C)c2n(C)c1=O,-2.33% (inactive),
COc1ccc(C2(N(C)C(=O)c3ccc(NC(=O)c4ccco4)cc3)CCOCC2)cc1,-10.7% (inactive),
O=C(OC1CN2CCC1CC2)N1CCc2ccccc2C1c1ccccc1 (stereo not given),-3.82% (inactive),
C=C1C(O)CC2C(C(=O)O)=COC(O[C@@H]3O[C@H](COC(=O)c4ccc(O)cc4)[C@@H](O)[C@H](O)[C@H]3O)C12 (stereo not given in full),-6.11% (inactive),
C/C(=C\C(=O)OCCCCCCCCC(=O)O)C[C@@H]1OC[C@H](C[C@@H]2O[C@H]2[C@@H](C)[C@H](C)O)[C@@H](O)[C@H]1O,-7.64% (inactive),
O=C1C(O)=C(O)C(=O)C(O)=C1O,-14.1% (inactive),
CC1(C)O[C@@]2(C)CC[C@@H]1C[C@@H]2OC1OC(CO)C(O)C(O)C1O (stereo not given in full),-6.11% (inactive),
Cc1ccc(Sc2cncc3sc(C(N)=O)cc23)cc1,-17.7% (inactive),
CC12CC34CC(O)C5C(CO)(CO)CC(=O)CC5(C)C3CC1C2C4 (stereo not given),5.34% (inactive),
COC(=O)[C@@]1(c2ccc(C)cc2)C[C@H]1CN1CCC(O)(c2ccccc2)CC1,0.477% (inactive),
C=C1CC[C@@H]2[C@@](C)(CO[C@@H]3O[C@H](CO)[C@@H](O)[C@H](O)[C@H]3O)[C@H](O)CC[C@@]2(C)[C@@H]1CC/C(C)=C/CO[C@@H]1O[C@H](CO)[C@@H](O)[C@H](O)[C@H]1O,23.2% (inactive),
NCCCNc1ccc(Nc2nccc(Nc3cc(C4CC4)[nH]n3)n2)cc1,,1.51 µM (active)
CN(C)CCOc1ccc(C(=C(CCCl)c2ccccc2)c2ccccc2)cc1,17.8% (inactive),
Cc1nn(C)c2c1C(c1ccc(C(F)(F)F)cc1)C(C#N)=C(N)O2 (stereo not given),-5.25% (inactive) and 36.9% (inactive),
CC1(CN2CCC(n3c(=O)[nH]c4ccccc43)CC2)OCc2ccccc2-n2cccc21 (stereo not given),-25.4% (inactive) and -3.95% (inactive),
CCOC(=O)C1=C(C)NC(C)=C(C(=O)OC)C1c1cccc(Cl)c1Cl (stereo not given),16.4% (inactive) and -13.8% (inactive),
C[C@@H]1C(=O)O[C@H]2[C@H]1CC[C@@]1(C)C(=O)C=C[C@](C)(O)[C@H]21,1.79% (inactive),
CC(C)(C)NC(=O)[C@H]1CC[C@H]2[C@@H]3CC[C@H]4NC(=O)C=C[C@]4(C)[C@H]3CC[C@]12C,-14.2% (inactive) and -4.21% (inactive),
NS(=O)(=O)c1cc2c(cc1C(F)(F)F)NC(Cc1ccccc1)NS2(=O)=O (stereo not given),-6.69% (inactive),

Structure (SMILES),activation,Potency
CCS(=O)(=O)c1cccc(-c2cc(C(=O)NC3CCN(C)CC3)c(C)c3[nH]c4ncc(C)cc4c23)c1,,12.2 µM (active) and 5.88 µM (active)
C[C@]12CCC[C@](C)(C(=O)O)C1[C@@H](O)[C@@H](O)C13CC(CCC12)C(CO)(O[C@@H]1O[C@H](CO)[C@@H](O)[C@H](O)[C@H]1O)C3 (stereo not given in full),-9.16% (inactive),
Nc1ccccc1NC(=O)c1ccc(CNC(=O)OCc2cccnc2)cc1,3.28% (inactive),
C[C@@H]1CC[C@@]2(OC1)O[C@H]1C[C@H]3[C@@H]4CC=C5C[C@@H](O)CC[C@]5(C)[C@H]4CC[C@]3(C)[C@H]1[C@@H]2C,-4.46% (inactive),
O=C(Nc1ccccc1)N1CCN(Cc2ccc3ccccc3n2)CC1,8.59% (inactive),
COC(=O)C1=C(C)NC(C)=C(C(=O)OCCCN2CCC(c3ccccc3)(c3ccccc3)CC2)C1c1cccc([N+](=O)[O-])c1 (stereo not given),2.93% (inactive),
COc1cc2nc(Cl)nc(N)c2cc1OC,-37.9% (inactive),
Oc1c(I)cc(Cl)c2cccnc12,-2.51% (inactive),
C[C@@H]1O[C@@H](OC[C@H]2O[C@@H](OC(CCCCc3ccc(O)cc3)CCc3ccc(O)cc3)[C@H](O)[C@@H](O)[C@@H]2O)[C@H](O)[C@H](O)[C@H]1O (stereo not given in full),6.11% (inactive),
C[C@H]1CCN2C[C@]34C[C@@]5(C(=O)Nc6c5ccc5c6OC=CC(C)(C)O5)C(C)(C)C3C[C@]12C(=O)N4C (stereo not given in full),5.34% (inactive),
O=C(OC(C(F)(F)F)C(F)(F)F)N1CCN(Cc2cccc(Oc3ccccc3)c2)CC1,1.43% (inactive),
Cc1cc(NC(=O)C2=C(O)c3ccccc3S(=O)(=O)N2C)no1,-0.837% (inactive),
CC(=O)c1c(O)cc(O[C@@H]2O[C@H](CO)[C@@H](O)[C@H](O)[C@H]2O)cc1O,-8.04% (inactive),
O=C(O)COc1nn(Cc2ccccc2)c2ccccc12,28.8% (inactive),
O=C(O)c1cn(-c2ccc(F)cc2)c2cc(N3CCNCC3)c(F)cc2c1=O,-9.7% (inactive),
O=C(/C=C/c1ccc(O)c(O)c1)OCCc1ccccc1,-0.816% (inactive),
COc1cc2ncnc(Nc3cc(Br)c(O)c(Br)c3)c2cc1OC,26.5% (inactive),
CC1(C)CCCC2(C)c3c4c(c(=O)oc(=O)c3=CCC12)=CCC1C(C)(C)CCCC41C (stereo not given),-8.04% (inactive),
CC(=O)OCC1=C[C@@H]2OC(=O)C3=CO[C@@H](O[C@@H]4O[C@H](CO)[C@@H](O)[C@H](O)[C@H]4O)[C@H]1[C@@H]32,-16.8% (inactive),
CC(C)CC(NP(=O)(O)O[C@@H]1O[C@@H](C)[C@H](O)[C@@H](O)[C@H]1O)C(=O)NC(Cc1c[nH]c2ccccc12)C(=O)O (stereo not given in full),-14.9% (inactive),
